Measurements from PubChem BioAssay (EPA / NIEHS).
Activity calls are given as the source filed them. Rule for the calls: active = hit-call score of the fitted dose curve at least 0.9, where 1 is the maximum; inactive = score below 0.9.

What was measured:
Conditions in all cases: mRNA level, 48 h; actives raise or lower the signal
[1] = read-out: Apolipoprotein A-V (APOA5) gene, APOA5 (gene 116519); assay: LTEA_HepaRG_APOA5: Life Technologies and Expression Analysis (LTEA) Assay for Apolipoprotein A-V (APOA5) gene using HepaRG (AID 2283474)
Procedure, shortened: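 Differentiated HepaRG cells in serum-free induction medium, exposed 48 h in duplicate to eight half-log concentrations topping at 100 uM (0.5% DMSO). APOA5 mRNA by Fluidigm TaqMan qRT-PCR, normalized to ACTB, GAPDH and POLR2A; bidirectional fit versus DMSO.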

[2] = read-out: Apoptosis regulator Bcl-2 (Homo sapiens) (UniProt P10415); assay: LTEA_HepaRG_BCL2: Life Technologies and Expression Analysis (LTEA) Assay for Bcl-2 gene using HepaRG (AID 2283475);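 note: BCL2 transcript by TaqMan qRT-PCR normalised to ACTB GAPDH and POLR2A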
Procedure, shortened: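 Expression change of BCL2 mRNA in HepaRG after 48 h dosing, quantified by TaqMan qRT-PCR against three endogenous controls. Concentration-response used eight points up to 100 uM, vehicle 0.5% DMSO.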

[3] = read-out: Bcl-2 (BID) gene, BID (gene 637); assay: LTEA_HepaRG_BID: Life Technologies and Expression Analysis (LTEA) Assay for Bcl-2 (BID) gene using HepaRG (AID 2283476)
Procedure, shortened: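 Gain or loss of BID expression is fitted relative to 0.5% DMSO vehicle. Human HepaRG liver cells received a 48 h chemical exposure over an eight-point concentration range.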

Caspase-3 (Homo sapiens) = Caspase-3 (Homo sapiens) (UniProt P42574); assay: LTEA_HepaRG_CASP3: Life Technologies and Expression Analysis (LTEA) Assay for cysteine-aspartic acid protease (CASP3) using HepaRG (AID 2283477)
Procedure, shortened: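 Differentiated HepaRG cells, plated 48 h, were treated in duplicate in serum-free induction medium for 48 h with eight half-log concentrations up to 100 uM in 0.5% DMSO. CASP3 mRNA measured by qRT-PCR, normalized to ACTB, GAPDH, POLR2A.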

[4] = read-out: Cytochrome P450 (CYP24A1), CYP24A1 (gene 1591); assay: LTEA_HepaRG_CYP24A1: Life Technologies and Expression Analysis (LTEA) Assay for Cytochrome P450 (CYP24A1) using HepaRG (AID 2283478)
Procedure, shortened: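 HepaRG cells plated 48 h, then exposed in duplicate in serum-free induction medium for 48 h to 8-point half-log series from 100 uM in 0.5% DMSO. CYP24A1 mRNA by Fluidigm qRT-PCR, normalized to ACTB, GAPDH, POLR2A; bidirectional fit versus DMSO.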

[5] = read-out: Cytochrome P450 (CYP1A2), CYP1A2 (gene 1544); assay: LTEA_HepaRG_CYP1A2: Life Technologies and Expression Analysis (LTEA) Assay for Cytochrome P450 (CYP1A2) using HepaRG (AID 2283479)
Procedure, shortened: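 Differentiated human HepaRG cells in serum-free induction medium exposed 48 hours in duplicate to 8 half-log concentrations from 100 uM, 0.5% DMSO. CYP1A2 mRNA quantified by qRT-PCR, normalized to ACTB, GAPDH and POLR2A; bidirectional fitting versus DMSO.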

[6] = read-out: cysteine-aspartic acid protease (CASP8), CASP8 (gene 841); assay: LTEA_HepaRG_CASP8: Life Technologies and Expression Analysis (LTEA) Assay for cysteine-aspartic acid protease (CASP8) using HepaRG (AID 2283480)
Procedure, shortened: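 HepaRG, 48 h exposure, duplicate wells; 8 conc, half-log from 100 uM, 0.5% DMSO. Serum-free induction medium. CASP8 mRNA by TaqMan qRT-PCR, norm. ACTB/GAPDH/POLR2A; gain/loss fitted vs DMSO.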

[7] = read-out: Cytochrome P450 (CYP2B6), CYP2B6 (gene 1555); assay: LTEA_HepaRG_CYP2B6: Life Technologies and Expression Analysis (LTEA) Assay for Cytochrome P450 (CYP2B6) using HepaRG (AID 2283481)
Procedure, shortened: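 Differentiated human HepaRG cells in serum-free induction medium, dosed in duplicate for 48 h over 8 half-log concentrations topping at 100 uM (0.5% DMSO). CYP2B6 mRNA measured by TaqMan qRT-PCR, normalized to ACTB, GAPDH, POLR2A; bidirectional fit versus DMSO.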

[8] = read-out: Cytochrome P450 2C19 (Homo sapiens) (UniProt P33261); assay: LTEA_HepaRG_CYP2C19: Life Technologies and Expression Analysis (LTEA) Assay for CYP2C19 using HepaRG (AID 2283482)
Procedure, shortened: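 Differentiated HepaRG cells in serum-free induction medium exposed 48 h in duplicate, 8 concentrations from 100 uM by half-log steps in 0.5% DMSO. CYP2C19 mRNA measured by TaqMan qRT-PCR, normalized to ACTB, GAPDH, POLR2A. Bidirectional fit versus DMSO.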

CYP2C8 (gene 1558) = assay: LTEA_HepaRG_CYP2C8: Life Technologies and Expression Analysis (LTEA) Assay for CYP2C8 using HepaRG (AID 2283483)
Procedure, shortened: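 CYP2C8 mRNA induction or loss, by qRT-PCR normalized to ACTB/GAPDH/POLR2A, is read in HepaRG cells after 48 h treatment. Concentrations run from 100 uM down in half-log dilutions, with 0.5% DMSO as vehicle and baseline.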

Measured: AC50

Apoptosis regulator Bcl-2 (Homo sapiens), sequence (P10415 whole entry, looked up): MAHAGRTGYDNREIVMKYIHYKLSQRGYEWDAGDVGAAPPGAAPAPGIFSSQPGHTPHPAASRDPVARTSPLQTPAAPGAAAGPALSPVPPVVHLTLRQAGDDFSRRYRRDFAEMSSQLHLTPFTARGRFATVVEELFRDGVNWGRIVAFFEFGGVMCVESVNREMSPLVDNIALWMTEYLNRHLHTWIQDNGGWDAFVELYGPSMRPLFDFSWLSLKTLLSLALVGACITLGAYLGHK
Cytochrome P450 2C19 (Homo sapiens), sequence (P33261 whole entry, looked up): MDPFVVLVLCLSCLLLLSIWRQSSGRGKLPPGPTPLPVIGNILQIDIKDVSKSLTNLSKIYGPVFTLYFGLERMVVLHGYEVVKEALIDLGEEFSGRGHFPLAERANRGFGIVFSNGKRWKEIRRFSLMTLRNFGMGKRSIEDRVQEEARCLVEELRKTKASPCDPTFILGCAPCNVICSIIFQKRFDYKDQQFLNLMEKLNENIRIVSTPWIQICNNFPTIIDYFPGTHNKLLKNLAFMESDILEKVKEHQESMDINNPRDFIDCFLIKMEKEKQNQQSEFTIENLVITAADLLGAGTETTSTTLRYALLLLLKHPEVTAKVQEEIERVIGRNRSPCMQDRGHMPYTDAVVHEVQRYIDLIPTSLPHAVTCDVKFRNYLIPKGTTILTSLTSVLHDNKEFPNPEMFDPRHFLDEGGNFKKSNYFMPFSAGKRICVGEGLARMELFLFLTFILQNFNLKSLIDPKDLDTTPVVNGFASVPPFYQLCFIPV
Caspase-3 (Homo sapiens), sequence (P42574 whole entry, looked up): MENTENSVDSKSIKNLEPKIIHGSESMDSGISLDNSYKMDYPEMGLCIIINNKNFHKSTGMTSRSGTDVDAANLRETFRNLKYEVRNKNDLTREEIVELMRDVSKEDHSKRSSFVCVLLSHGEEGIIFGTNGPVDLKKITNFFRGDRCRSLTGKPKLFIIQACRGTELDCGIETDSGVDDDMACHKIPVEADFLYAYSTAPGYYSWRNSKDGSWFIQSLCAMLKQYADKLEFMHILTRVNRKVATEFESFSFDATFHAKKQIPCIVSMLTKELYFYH

CSc1ccc(Oc2ccc(S(N)(=O)=O)cc2CN(C)C)cc1C
active: [5] 50 µM | [7] 12.1 µM
inactive: all other assays above

CC(=O)O[C@]1(C(C)=O)CC[C@H]2[C@@H]3C=C(Cl)C4=CC(=O)[C@@H]5C[C@@H]5[C@]4(C)[C@H]3CC[C@@]21C
active: [1] 84.3 µM | [4] 0.00316 µM | [5] 78.7 µM | [7] 50 µM | [8] 63.5 µM
inactive: all other assays above

Cc1ccc(-c2cc(C(F)(F)F)nn2-c2ccc(S(N)(=O)=O)cc2)cc1
active: [5] 15.8 µM | [7] 90.2 µM | [8] 23.6 µM
inactive: all other assays above

N[C@@H](Cc1c[nH]c2ccccc12)C(=O)O
active: [5] 14.4 µM
inactive: all other assays above

CC(=O)OC1CC(C)OC(C)O1 (stereo unspecified)
active: [5] 50 µM
not listed: [8]
inactive: all other assays above

CCN(CC)CCOc1ccc(C(=C(Cl)c2ccccc2)c2ccccc2)cc1
active: [7] 3.32 µM
not listed: [8]
inactive: all other assays above

CCCC(=O)O
inactive: all assays above

CC1=C(C)S(=O)(=O)CCS1(=O)=O
inactive: [3] | [4] | [6] | CYP2C8 (gene 1558)
active: [1] 0.187 µM | [2] 88.4 µM | Caspase-3 (Homo sapiens) 69.8 µM | [5] 9.92 µM | [7] 89 µM

O=C(O)CN(CC(=O)O)CC(=O)O
active: [5] 45.8 µM
inactive: all other assays above

CCCCCCC(C=O)=Cc1ccccc1
not listed: [7]
inactive: all other assays above

CC(C)(C)c1ccccc1
inactive: all assays above

Cc1ccc(C(C)(C)C)c(O)c1
active: [5] 25.6 µM
inactive: all other assays above

C/C=C/c1ccc(OC)cc1
not listed: [8]
inactive: all other assays above

Cc1cc(SC2=C(O)C[C@@](CCc3ccc(N)cc3)(C(C)C)OC2=O)c(C(C)(C)C)cc1CO
active: [5] 0.572 µM | [7] 2.89 µM | CYP2C8 (gene 1558) 3.03 µM
not listed: [8]
inactive: all other assays above

CC(C)COC(=O)CCCCC(=O)OCC(C)C
not listed: [8]
inactive: all other assays above

NCCOCCOCCN
inactive: all assays above

CCCCCCCCCC[N+](C)(C)[O-]
active: [7] 34 µM
not listed: [8]
inactive: all other assays above

S=c1[nH]c2ccccc2s1
active: [5] 10.7 µM
not listed: [8]
inactive: all other assays above

COc1ccc(OC(F)(F)F)cc1CN[C@H]1CCCN[C@H]1c1ccccc1
active: Caspase-3 (Homo sapiens) 81.8 µM | [5] 15.8 µM | [7] 86.1 µM | [8] 2.8 µM
inactive: all other assays above

CC(=O)S[C@H](C(=O)N[C@H]1Cc2ccccc2[C@H]2CCC[C@@H](C(=O)O)N2C1=O)C(C)C
inactive: all assays above
